Data: PubChem BioAssay (EPA / NIEHS)
The source made the active and inactive calls. How the source made its calls: active means hit-call score of the fitted dose curve at least 0.9, where 1 is the maximum; inactive means score below 0.9.

Target: Transcription factor Sp1 (Homo sapiens) (UniProt P08047)
Test: ATG_Sp1_CIS: Attagene CIS-FACTORIAL HepG2 Assay for human Specificity Protein 1 (Sp1) (AID 2282961)
Settings: HepG2 Sp1 cis-reporter transcription, actives raise or lower the signal
Method: ATG_CIS is a cell-based, multiplexed-readout assay that uses HepG2, a human liver cell line, with measurements taken at 24 hours after chemical dosing in a 24-well plate.ATG_Sp1_CIS is one of 52 assay component(s) measured or calculated from the ATG_CIS assay. It is designed to make measurements of mRNA induction, a form of inducible reporter, as detected with fluorescence intensity signals by Reverse transcription polymerase chain reaction (RT-PCR) and Capillary electrophoresis technology.Data from the assay component ATG_Sp1_CIS was analyzed into 1 assay endpoint. This assay endpoint, ATG_Sp1_CIS, was analyzed with bidirectional fitting relative to DMSO as the negative control and baseline of activity. Using a type of inducible reporter, measures of mRNA for gain or loss-of-signal activity can be used to understand the reporter gene at the transcription factor-level as they relate to the gene SP1. Furthermore, this assay endpoint can be referred to as a primary readout, because this assay has produced multiple assay endpoints where this one serves a reporter gene function. To generalize the intended target to other relatable targets, this assay endpoint is annotated to the dna binding intended target family, where the subfamily is zinc finger.
Human liver HepG2 cells are transiently transfected with multiple reporter transcription units (MRTUs) in 6-well plates using FuGene 6 reagent (Roche; 3 ml FuGene/1 mg DNA). The MRTU constructs are regulated by a cis-regulating element (promoter). […] A major difference between the CIS and TRANS system is that in CIS activities of endogenous TFs are measured, whereas the TRANS assay evaluates changes in activities of exogenous, chimeric NR-Gal4 proteins. […] At the end of 24 hour incubation, total RNA was isolated using TriZol reagent (Invitrogen). The isolated RNA is then reverse-transcribed using oligo(dT) primer and Mo-MLV reverse transcriptase (Invitrogen) with DNAse I (Ambion) treatment for 30 min. The one-tenth of the produced cDNA was amplified by PCR using Taq DNA polymerase (Invitrogen) and two reporter sequence-specific primers. The PCR products were fluorescently labeled by primer extension with 6-arboxyfluorescein (6-FAM) 5'-labeled reporter sequence-specific primer (2 min at 95 C, 20 s at 68 C and 10 min at 72 C) and these products were digested with 5U of HpaI (New England Biolabs) for 2h at 37 C. The fragments were purified using Qiaquick PCR columns (Qiagen), analyzed on an ABI 3130xL genetic analyzer (Applied Biosystems) with peak positions identified by using a set of X-rhodamine (ROX)-labeled MapMarker1000 molecular weight standards (BioVentures). The raw capillary electrophoresis data was processed using Attagraph software (Attagene).

Sequence of Transcription factor Sp1 (Homo sapiens) (P08047 whole entry, looked up): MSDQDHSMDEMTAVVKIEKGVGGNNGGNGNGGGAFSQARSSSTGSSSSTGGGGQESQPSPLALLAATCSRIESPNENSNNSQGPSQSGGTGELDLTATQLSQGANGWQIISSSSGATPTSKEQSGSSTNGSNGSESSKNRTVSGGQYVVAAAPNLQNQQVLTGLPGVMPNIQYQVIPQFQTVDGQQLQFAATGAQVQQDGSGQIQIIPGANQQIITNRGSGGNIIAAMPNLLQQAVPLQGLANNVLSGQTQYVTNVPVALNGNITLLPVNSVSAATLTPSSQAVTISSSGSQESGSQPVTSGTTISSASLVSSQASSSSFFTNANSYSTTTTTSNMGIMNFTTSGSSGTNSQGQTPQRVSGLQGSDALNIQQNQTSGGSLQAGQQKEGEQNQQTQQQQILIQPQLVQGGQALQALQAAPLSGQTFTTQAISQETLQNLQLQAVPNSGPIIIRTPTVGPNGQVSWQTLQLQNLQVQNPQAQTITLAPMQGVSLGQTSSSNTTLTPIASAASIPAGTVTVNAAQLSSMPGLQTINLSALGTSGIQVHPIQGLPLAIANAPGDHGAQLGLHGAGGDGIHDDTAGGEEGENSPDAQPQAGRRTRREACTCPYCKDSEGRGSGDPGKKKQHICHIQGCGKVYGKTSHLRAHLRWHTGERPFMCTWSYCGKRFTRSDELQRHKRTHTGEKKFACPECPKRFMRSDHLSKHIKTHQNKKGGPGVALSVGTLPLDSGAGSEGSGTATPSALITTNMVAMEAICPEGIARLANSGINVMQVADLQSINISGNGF

Compound	AC50	outcome
Cc1ccc(O)c(C(C)(C)C)c1	80.7 µM (active)	
CCCc1ccccc1O		inactive
O=C(Oc1ccccc1)c1ccc(O)cc1		inactive
CC(C)c1cccc(O)c1		inactive
C=C[Si](OCC)(OCC)OCC		inactive
CCC(C)(O)CCC=C(C)C (stereo not given)		inactive
CNC(=O)Oc1ccc2c(c1)[C@]1(C)CCN(C)[C@@H]1N2C		inactive
COc1c(Cl)c(Cl)c(Cl)c(Cl)c1Cl		inactive
OCCCCCO		inactive
CCCCCCCCCC=O		inactive
FC1(F)C(F)(F)C(F)(F)C2(F)C(F)(C1(F)F)C(F)(F)C(F)(F)C1(F)C(F)(F)C(F)(F)C(F)(F)C(F)(F)C12F (stereo not given)		inactive
CCCCCCCCCCCCSC		inactive
Cc1ccc(S)cc1		inactive
Sc1nc(S)nc(S)n1		inactive
O=C(O)c1ccc([N+](=O)[O-])cc1		inactive
CCCc1c(OCCCOc2ccc(OCC(=O)O)cc2)ccc(C(C)=O)c1O		inactive
CCCCCCCCC		inactive
CC(=O)[C@H]1CC[C@H]2[C@@H]3CC=C4C[C@@H](O)CC[C@]4(C)[C@H]3CC[C@]12C		inactive
O=C(COc1ccc(Cl)cc1)N1CCN(Cc2ccc3c(c2)OCO3)CC1		inactive
C=C(C)C(=O)O[C@H]1C[C@@H]2CC[C@@]1(C)C2(C)C		inactive

Compound	AC50	outcome
CCCCCCCCC=O		inactive
COC(=O)C1=C(C)NC(C)=C(C(=O)OCCN(C)Cc2ccccc2)C1c1cccc([N+](=O)[O-])c1 (stereo not given)		inactive
C=COCCOCCOCCOC=C		inactive
CCCCCCCCCCC(CO)CCCCCCCC (stereo not given)		inactive
CC(C)(C)NC(N)=O		inactive
C=CC(C)(C)O		inactive
CC(=O)OCCC(C)CC(C)(C)C (stereo not given)		inactive
BrC1CCC(Br)C(Br)CCC(Br)C(Br)CCC1Br (stereo not given)	87 µM (active)	
NC(=O)Nc1ccc(Cl)cc1		inactive
O=C(O)c1snc(Cl)c1Cl		inactive
CC(=O)c1c(C)cc(C(C)(C)C)cc1C		inactive
O=C(O)c1cccc([N+](=O)[O-])c1		inactive
CN1Cc2c(N)cccc2C(c2ccccc2)C1 (stereo not given)		inactive
Cc1ccc2n[nH]nc2c1		inactive
OCc1cccnc1		inactive
CC(C)CCCCCCCOC(=O)c1ccc(C(=O)OCCCCCCCC(C)C)c(C(=O)OCCCCCCCC(C)C)c1		inactive
CCCCC[Si](OCC)(OCC)OCC		inactive
C=CC(=O)OCCn1c(=O)n(CCOC(=O)C=C)c(=O)n(CCOC(=O)C=C)c1=O	8.63 µM (active)	
Cc1ccc(Nc2ccc(O)c3c2C(=O)c2ccccc2C3=O)cc1		inactive
CCC(C)CCCC(C)(C)O (stereo not given)		inactive
